Data as given in PubChem BioAssay (NCATS).
Values joined by “and” are separate entries in the source; they are usually repeats but may differ in a detail not shown here. Identical values can stand only once. Results filed as inconclusive are left out. Active and inactive are the calls of the source. Unless noted, the call rests on the fitted dose curve; in most records, active means well fitted curve in the direction sought with a large enough effect; inconclusive means small, poorly fitted or top-dose-only effect, or another doubt; inactive means no such curve, though single readings can be large; an effect the other way counts as inactive or inconclusive.

Tests used:
[1] = Validation screen for small molecules that induce genotoxicity in human embryonic kidney (HEK293T) cells expressing luciferase-tagged ELG1 (AID 493106); further: 0% is about no effect
Procedure, shortened: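 qHTS format; 2,000 HEK293T ELG1-luc cells/well; 23 nL compound via pin tool; 16 hr, 37 °C/5% CO2; ONE-Glo, 30 min RT; luminescence read.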

[2] = molecular target: ATPase family AAA domain-containing protein 5 (Homo sapiens) (UniProt Q96QE3); experiment: Validation screen for small molecules that inhibit ELG1-dependent DNA repair in human embryonic kidney (HEK293T) cells expressing luciferase-tagged ELG1 (AID 493107);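 further: cells co-treated with the DNA-damaging agent 5-fluorouridine alongside compound; series mostly up to about 46 µM; on the % scale 0 is the no-effect control and ±100 the full control effect; inhibitors lower the ELG1-luciferase luminescence signal; nearly all actives have a fitted effect of over 70% in size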
Procedure, shortened: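 ELG1-luciferase HEK293T reporter; 5-fluorouridine + compound/DMSO, 16 hr, 37 °C, 5% CO2; ONE-Glo 30 min RT; luminescence read, qHTS format.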

[3] = molecular target: Thyrotropin-releasing hormone receptor (Homo sapiens) (UniProt P34981); experiment: qHTS for Small Molecule Agonists and Allosteric Enhancers of Human TRH Receptor: Validation Screen for Agonists (AID 493127;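 active means calcium activation more than 3 SD above the typical response in the agonist read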;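 further: intracellular calcium rise by fluo-8 fluorescence before TRH EC20 addition; 0% is about no effect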); conditions: TRH receptor agonist cell assay; at 2 µM; stronger effect = higher value
Procedure, shortened: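 Read-out: intracellular calcium release measured kinetically by FDSS (fluo-8, ex 480/em 530 nm), 1 reading/s after a 10-cycle baseline. TRHR cells, 2000/well, cultured 18 h at 33.5C, dye-loaded at room temp. Compound-evoked positive calcium signal flags agonists.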

[4] = Nrf2 qHTS screen for inhibitors: Validation (AID 493153; active means well fitted inhibition curve with a large enough effect in the main read-out, with a control signal flat, not every such curve was filed as active); conditions: Potency: luciferase luminescence; viability change: measured here: cytotoxicity max response
Procedure, shortened: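 Concentration-response test in A549 ARE_Fluc reporter cells (5% FBS OPTI-MEM), compound exposure 18-24 h at 37°C, 5% CO2. Cell viability measured first by CellTiter-Fluor fluorescence; ARE-driven luciferase luminescence then measured as Nrf2 activity.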

[5] = qHTS for Inhibitors of Cell Surface uPA Generation: Validation Assay (AID 493164);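 further: RAW 264.7 macrophage cells exposed to compound for 18 h; 0% is about no effect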
Procedure, shortened: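 Compounds are titrated over seven points (2.45 nM–38.3 uM final) onto pre-plated RAW 264.7 cells and incubated for 18 h. Retained intracellular ATP, measured with ATP-Lite, indicates blocked lethal factor entry.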

[6] = molecular target: Galactokinase (Homo sapiens) (UniProt P51570); experiment: qHTS Validation Assay for Inhibitors of Human Galactokinase (GALK) (AID 493189); further: 0% is about no effect
Procedure, shortened: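 5 nM GALK / 100 uM galactose / 35 uM ATP, 20 mM HEPES pH8.0, 5 mM MgCl2, 60 mM NaCl, 1 mM DTT, 0.01% BSA (final). RT 1 h; Kinase-Glo Plus luminescence.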

[7] = Validation screen for small molecules that induce DNA re-replication in SW480 colon adenocarcinoma cells (AID 504364); further: 0% is about no effect
Procedure, shortened: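 Read-out: total Hoechst intensity of nuclei by fluorescence scanning imager; hits raise the fraction of nuclei with elevated DNA content. Cells received compound for 48 hr at 37 C before a 40 min stain.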

[8] = molecular target: Peptidyl-prolyl cis-trans isomerase NIMA-interacting 1 (Homo sapiens) (UniProt Q13526); experiment: qHTS Validation Assay to Find Inhibitors of Pin1 (AID 504536; active means well fitted inhibition curve with a large enough effect in the polarisation, with a control signal flat, not every such curve was filed as active; the % refers to the polarisation;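 further: 0% = full Pin1 enzyme wells and -100% = no-enzyme wells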)
Procedure, shortened: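 Fluorescence polarization competition: compounds (titration) displace HiFluor-488-labeled Pin1-1b peptide from Pin1 (0.3 uM final) in pH 7.5 HEPES buffer with DTT, 10 min at room temperature; %Activity normalized to no-enzyme wells, curves fitted.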

[9] = molecular target: Phosphoglycerate kinase, glycosomal (Trypanosoma brucei brucei) (UniProt P07378); experiment: qHTS Validation Assay to Find Inhibitors of Phosphoglycerate Kinase (AID 504547);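 further: control wells lack PGK and mark full inhibition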
Procedure, shortened: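 Compounds are pinned into the substrate/PGK mixture, and GAPDH (100nM final) is added to start the reaction by producing 1,3-BPG. After 60 minutes at room temperature, Kinase-Glo Plus is added and luminescence is measured 10 minutes later.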

[10] = molecular target: phosphoglycerate mutase (Leishmania major) (UniProt Q4Q090); experiment: qHTS Validation Assay to Find Inhibitors of Phosphoglycerate Mutase (AID 504548);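 further: end-point luminescence from Kinase-GloPlus after the PGAM reaction; series mostly up to about 58 µM; on the % scale 0 is the no-effect control and ±100 the full control effect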
Procedure, shortened: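 Inhibition of L. major PGAM was assessed by Kinase-GloPlus luminescence following a 45-minute room-temperature reaction with enzyme at 1.25nM final.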

[11] = molecular target: Ubiquitin carboxyl-terminal hydrolase 1 (Homo sapiens) (UniProt O94782); experiment: Inhibitors of USP1/UAF1: Pilot qHTS (AID 504865);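 further: rhodamine fluorescence freed from ubiquitin-rhodamine substrate followed over time; top concentration of the series differs between compounds; on the % scale 0 is the no-effect control and ±100 the full control effect; nearly all actives have a fitted effect of over 35% in size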
Procedure, shortened: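 In 50mM HEPES pH 7.8 containing 0.5mM EDTA, 1mM TCEP, 0.1 mg/ml BSA and 0.01% Tween-20, 1nM USP1/UAF1 is exposed to compound for 15 min, then Ub-Rho (150nM final) is added and fluorescence is read over time.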

[12] = qHTS for Inhibitors of ATXN expression: Validation of Cytotoxic Assay (AID 588349); further: on the % scale 0 is the no-effect control and ±100 the full control effect
Procedure, shortened: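 Cytotoxicity counter-screen: HEK293 cells exposed to compound titrations, 72 hr, 37 degrees C. Read-out is intracellular ATP (CellTiter Glo luminescence) as a viability measure.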

[13] = qHTS for Inhibitors of ATXN expression: Validation (AID 588378); further: series mostly up to about 57 µM; on the % scale 0 is the no-effect control and ±100 the full control effect; nearly all actives have a fitted effect of over 75% in size
Procedure, shortened: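 Compounds were pinned onto attached HEK293 cells carrying an ATXN2-firefly luciferase construct and incubated 24 hrs at 37 degrees C. Each well then received a fluorescent viability reagent followed by luciferase substrate for end-point luminescence.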

[14] = molecular target: ATP-dependent 6-phosphofructokinase (Trypanosoma brucei brucei) (UniProt O15648); experiment: qHTS Assay to Find Inhibitors of T. brucei phosphofructokinase: hit validation (AID 492961);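 further: luminescence reports ADP formed as PFK phosphorylates fructose-6-phosphate with ATP; series mostly up to about 51 µM; on the % scale 0 is the no-effect control and ±100 the full control effect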
Procedure, shortened: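 Inhibition of parasite PFK is measured as reduced ADP formation, quantified via luciferase after ATP depletion. Assay used 0.1 mM ATP, 0.5 mM F6P, 1.25 nM enzyme, 45 min incubation.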

[15] = molecular target: Estrogen receptor (Homo sapiens) (UniProt P03372); experiment: qHTS assay for small molecule agonists of estrogen receptor alpha signaling (AID 588514; calls by dose curve;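 further: 0% = vehicle only and 100% = reference agonist; nearly all actives have a fitted effect of over 70% in size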)
Procedure, shortened: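 Read-out: CCF4 fluorescence from a beta-lactamase reporter in ER-alpha-UAS-bla HEK 293 cells after 18 hrs of compound exposure at 37 C. Normalized to 20 nM 17-beta-estradiol (100%) and DMSO (0%).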

[16] = molecular target: Bile acid receptor (Homo sapiens) (UniProt Q96RI1); experiment: qHTS assay for small molecule antagonists of farnesoid X receptor signaling (AID 588526; calls by dose curve; further: on the % scale 0 is the no-effect control and ±100 the full control effect)
Procedure, shortened: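 Antagonist mode: titrated compounds tested against chenodeoxycholic acid stimulation (normalized to 50 uM CDCA and DMSO) in GeneBLAzer HEK293T cells for 16 h. Beta-lactamase read by CCF4 fluorescence; IC50 from Hill fits.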

[17] = molecular target: DNA dC->dU-editing enzyme APOBEC-3G (Homo sapiens) (UniProt Q9HC16); experiment: qHTS for inhibitors of Vif-A3G interactions: Validation (AID 588379); further: 0% is about no effect
Procedure, shortened: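 Yellow fluorescence (Ex 488, Em 500-530) of Vif-coexpressing HeLa A3G-eYFP cells, scanned by Acumen cytometer, reports blocked A3G degradation. Cells plated at 700/well overnight at 37 deg C before compound addition, then a further overnight compound incubation at 37 deg C.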

[18] = molecular target: Estrogen receptor (Homo sapiens) (UniProt P03372); experiment: qHTS assay for small molecule antagonists of estrogen receptor alpha signaling (AID 588513; active means well fitted curve in the direction sought with a large enough effect in the signal ratio, with a control signal flat, not every such curve was filed as active; the % refers to the signal ratio; further: on the % scale 0 is the no-effect control and ±100 the full control effect)
Procedure, shortened: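 Fluorescence from CCF4 substrate after 2 h at room temperature gave reporter activity; cells had been exposed to compound and 0.5nM 17-beta-estradiol for 18 h at 37 C. Hill-equation fitting yielded IC50 and maximal response.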

[19] = molecular target: Androgen receptor (Homo sapiens) (UniProt P10275); experiment: qHTS assay for small molecule agonists of androgen receptor signaling (AID 588515; active means well fitted curve in the direction sought with a large enough effect in the signal ratio, with a control signal flat; the % refers to the signal ratio; further: on the % scale 0 is the no-effect control and ±100 the full control effect); conditions: AR-UAS-bla HEK293, beta-lactamase ratio, agonist 16 h; activation: stronger effect = higher value
Procedure, shortened: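 Stimulation of an AR-responsive β-lactamase reporter in GripTite HEK293 cells was measured after 16 h compound exposure at 37 °C, via CCF4 fluorescence after 2 h RT. EC50 from Hill fits, normalized to R1881 at 30 nM.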

[20] = molecular target: Androgen receptor (Homo sapiens) (UniProt P10275); experiment: qHTS assay for small molecule antagonists of androgen receptor signaling (AID 588516; active means well fitted curve in the direction sought with a large enough effect in the signal ratio, with a control signal flat, not every such curve was filed as active; the % refers to the signal ratio; further: on the % scale 0 is the no-effect control and ±100 the full control effect)
Procedure, shortened: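 Cells were plated and incubated 5 h, compounds added in titration, then R1881 (10 nM final) as agonist. After 16 h at 37 C, CCF4 substrate was loaded for 2 h at room temperature and fluorescence measured.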

Sequence of Galactokinase (Homo sapiens) (P51570 whole entry, looked up): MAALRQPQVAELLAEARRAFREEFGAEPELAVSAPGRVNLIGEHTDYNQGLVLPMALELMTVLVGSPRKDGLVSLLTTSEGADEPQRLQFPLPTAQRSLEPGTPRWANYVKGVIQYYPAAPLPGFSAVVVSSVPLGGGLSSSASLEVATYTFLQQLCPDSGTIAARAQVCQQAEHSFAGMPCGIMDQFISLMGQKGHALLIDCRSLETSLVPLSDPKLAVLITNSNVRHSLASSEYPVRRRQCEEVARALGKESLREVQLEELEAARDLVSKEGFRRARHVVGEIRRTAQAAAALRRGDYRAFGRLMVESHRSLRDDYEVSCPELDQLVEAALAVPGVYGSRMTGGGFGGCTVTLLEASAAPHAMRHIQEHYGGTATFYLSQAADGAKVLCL
Sequence of phosphoglycerate mutase (Leishmania major) (Q4Q090 1-553): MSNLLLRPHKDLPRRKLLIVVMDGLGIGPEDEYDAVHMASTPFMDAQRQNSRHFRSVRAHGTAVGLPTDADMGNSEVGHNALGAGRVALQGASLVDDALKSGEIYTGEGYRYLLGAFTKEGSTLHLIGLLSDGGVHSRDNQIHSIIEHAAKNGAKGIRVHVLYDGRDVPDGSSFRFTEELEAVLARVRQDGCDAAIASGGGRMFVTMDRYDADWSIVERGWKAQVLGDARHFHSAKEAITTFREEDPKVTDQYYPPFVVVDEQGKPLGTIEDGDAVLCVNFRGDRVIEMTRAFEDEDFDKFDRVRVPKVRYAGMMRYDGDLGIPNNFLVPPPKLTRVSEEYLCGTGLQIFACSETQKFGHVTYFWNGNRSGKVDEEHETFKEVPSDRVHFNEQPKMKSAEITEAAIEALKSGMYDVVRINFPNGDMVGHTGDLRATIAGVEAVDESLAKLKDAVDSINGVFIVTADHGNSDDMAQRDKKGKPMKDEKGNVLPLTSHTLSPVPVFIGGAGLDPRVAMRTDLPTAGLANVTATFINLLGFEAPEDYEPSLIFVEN
Sequence of DNA dC->dU-editing enzyme APOBEC-3G (Homo sapiens) (Q9HC16 whole entry, looked up): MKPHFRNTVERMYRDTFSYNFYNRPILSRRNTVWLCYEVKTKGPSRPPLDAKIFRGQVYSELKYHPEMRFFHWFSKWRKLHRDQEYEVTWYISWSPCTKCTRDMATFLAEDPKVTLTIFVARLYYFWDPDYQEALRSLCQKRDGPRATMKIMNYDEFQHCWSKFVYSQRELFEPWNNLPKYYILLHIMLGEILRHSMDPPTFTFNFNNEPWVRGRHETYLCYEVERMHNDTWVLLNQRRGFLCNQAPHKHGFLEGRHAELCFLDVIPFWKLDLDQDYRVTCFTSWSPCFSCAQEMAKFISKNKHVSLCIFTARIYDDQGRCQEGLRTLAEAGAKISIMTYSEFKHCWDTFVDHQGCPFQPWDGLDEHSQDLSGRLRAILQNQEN
Sequence of ATP-dependent 6-phosphofructokinase (Trypanosoma brucei brucei) (O15648 whole entry, looked up): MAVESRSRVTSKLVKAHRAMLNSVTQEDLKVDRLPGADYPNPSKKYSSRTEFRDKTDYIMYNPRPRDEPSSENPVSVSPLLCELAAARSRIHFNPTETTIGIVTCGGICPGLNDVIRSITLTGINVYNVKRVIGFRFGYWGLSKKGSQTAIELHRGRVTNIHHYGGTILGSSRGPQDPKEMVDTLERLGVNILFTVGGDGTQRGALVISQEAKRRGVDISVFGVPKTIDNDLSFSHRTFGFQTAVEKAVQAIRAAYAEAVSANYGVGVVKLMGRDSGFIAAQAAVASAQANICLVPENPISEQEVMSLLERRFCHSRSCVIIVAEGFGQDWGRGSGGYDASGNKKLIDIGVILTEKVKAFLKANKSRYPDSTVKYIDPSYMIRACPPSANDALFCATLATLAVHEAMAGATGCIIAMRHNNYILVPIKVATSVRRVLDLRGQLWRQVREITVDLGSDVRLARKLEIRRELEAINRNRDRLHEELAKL
Sequence of Estrogen receptor (Homo sapiens) (P03372 whole entry, looked up): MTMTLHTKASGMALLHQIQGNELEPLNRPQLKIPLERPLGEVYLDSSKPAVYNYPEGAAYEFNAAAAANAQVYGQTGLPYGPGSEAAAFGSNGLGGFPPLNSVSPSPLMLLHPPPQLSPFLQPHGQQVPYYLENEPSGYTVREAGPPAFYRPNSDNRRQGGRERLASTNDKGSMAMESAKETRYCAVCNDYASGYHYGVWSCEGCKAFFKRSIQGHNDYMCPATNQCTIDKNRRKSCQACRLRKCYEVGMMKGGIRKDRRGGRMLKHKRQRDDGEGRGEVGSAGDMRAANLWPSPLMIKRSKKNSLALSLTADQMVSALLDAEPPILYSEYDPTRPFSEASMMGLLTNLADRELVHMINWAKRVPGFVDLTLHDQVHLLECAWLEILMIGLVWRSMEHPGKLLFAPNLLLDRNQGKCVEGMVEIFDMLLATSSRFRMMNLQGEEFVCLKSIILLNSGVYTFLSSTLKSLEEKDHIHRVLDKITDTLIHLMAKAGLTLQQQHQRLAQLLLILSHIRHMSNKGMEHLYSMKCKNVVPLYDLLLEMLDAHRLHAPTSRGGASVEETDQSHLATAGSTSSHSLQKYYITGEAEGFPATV
Sequence of Bile acid receptor (Homo sapiens) (Q96RI1 whole entry, looked up): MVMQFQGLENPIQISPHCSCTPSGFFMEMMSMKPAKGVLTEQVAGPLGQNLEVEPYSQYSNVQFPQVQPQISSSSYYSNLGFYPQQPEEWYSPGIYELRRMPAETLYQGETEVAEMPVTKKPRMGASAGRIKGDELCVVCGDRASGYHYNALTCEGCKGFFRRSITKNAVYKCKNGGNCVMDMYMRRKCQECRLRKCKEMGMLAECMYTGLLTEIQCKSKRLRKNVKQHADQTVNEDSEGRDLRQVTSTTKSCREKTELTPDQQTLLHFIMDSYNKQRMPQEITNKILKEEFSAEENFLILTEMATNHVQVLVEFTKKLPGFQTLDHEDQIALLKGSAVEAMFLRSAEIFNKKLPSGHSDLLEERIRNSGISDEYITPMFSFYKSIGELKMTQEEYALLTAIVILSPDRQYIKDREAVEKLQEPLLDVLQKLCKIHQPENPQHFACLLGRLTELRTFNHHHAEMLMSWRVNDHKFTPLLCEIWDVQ
Sequence of Ubiquitin carboxyl-terminal hydrolase 1 (Homo sapiens) (O94782 whole entry, looked up): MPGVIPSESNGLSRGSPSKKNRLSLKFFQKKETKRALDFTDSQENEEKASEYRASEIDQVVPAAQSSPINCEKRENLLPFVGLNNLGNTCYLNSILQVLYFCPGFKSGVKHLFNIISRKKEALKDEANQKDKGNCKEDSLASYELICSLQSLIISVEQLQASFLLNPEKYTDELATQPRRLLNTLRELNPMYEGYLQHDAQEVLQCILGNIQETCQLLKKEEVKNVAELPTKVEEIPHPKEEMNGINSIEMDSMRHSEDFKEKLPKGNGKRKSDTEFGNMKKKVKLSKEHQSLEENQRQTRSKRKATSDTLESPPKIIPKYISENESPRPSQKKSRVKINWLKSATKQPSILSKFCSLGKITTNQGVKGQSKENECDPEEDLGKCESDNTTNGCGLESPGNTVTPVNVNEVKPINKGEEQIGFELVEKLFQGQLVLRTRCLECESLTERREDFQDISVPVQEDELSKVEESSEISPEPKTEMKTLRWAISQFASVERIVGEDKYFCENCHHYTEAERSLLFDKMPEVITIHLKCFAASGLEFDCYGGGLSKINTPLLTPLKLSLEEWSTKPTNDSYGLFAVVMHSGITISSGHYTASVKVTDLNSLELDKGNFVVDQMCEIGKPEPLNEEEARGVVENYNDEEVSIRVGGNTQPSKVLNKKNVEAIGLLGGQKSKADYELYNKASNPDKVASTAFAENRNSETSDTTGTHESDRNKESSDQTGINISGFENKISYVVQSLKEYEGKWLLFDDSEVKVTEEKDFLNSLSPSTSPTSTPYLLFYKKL
Sequence of Androgen receptor (Homo sapiens) (P10275 whole entry, looked up): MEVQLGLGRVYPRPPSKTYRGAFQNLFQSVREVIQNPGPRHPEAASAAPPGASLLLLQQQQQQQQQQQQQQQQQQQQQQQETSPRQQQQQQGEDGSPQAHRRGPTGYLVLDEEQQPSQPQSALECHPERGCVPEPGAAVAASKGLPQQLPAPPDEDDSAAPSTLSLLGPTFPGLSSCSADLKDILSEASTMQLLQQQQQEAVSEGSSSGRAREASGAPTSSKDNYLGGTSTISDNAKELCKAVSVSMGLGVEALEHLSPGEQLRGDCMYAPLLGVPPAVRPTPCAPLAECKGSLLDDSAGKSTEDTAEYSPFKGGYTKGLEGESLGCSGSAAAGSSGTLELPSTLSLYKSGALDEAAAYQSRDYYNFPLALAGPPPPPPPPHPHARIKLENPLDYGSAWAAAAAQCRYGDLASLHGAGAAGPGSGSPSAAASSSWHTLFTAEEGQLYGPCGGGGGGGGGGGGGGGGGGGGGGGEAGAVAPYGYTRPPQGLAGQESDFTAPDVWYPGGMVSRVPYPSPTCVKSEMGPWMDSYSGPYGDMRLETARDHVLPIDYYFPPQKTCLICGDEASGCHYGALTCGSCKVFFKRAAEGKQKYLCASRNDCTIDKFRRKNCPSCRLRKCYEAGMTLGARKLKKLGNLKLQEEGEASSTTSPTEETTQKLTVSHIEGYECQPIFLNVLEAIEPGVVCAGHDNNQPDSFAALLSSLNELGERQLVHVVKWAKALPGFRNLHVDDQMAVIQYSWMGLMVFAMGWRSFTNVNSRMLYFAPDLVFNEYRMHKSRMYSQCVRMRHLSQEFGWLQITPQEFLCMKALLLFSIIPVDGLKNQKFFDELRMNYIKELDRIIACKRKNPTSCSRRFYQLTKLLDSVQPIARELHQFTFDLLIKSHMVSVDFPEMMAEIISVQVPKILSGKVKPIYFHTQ
Sequence of Peptidyl-prolyl cis-trans isomerase NIMA-interacting 1 (Homo sapiens) (Q13526 whole entry, looked up): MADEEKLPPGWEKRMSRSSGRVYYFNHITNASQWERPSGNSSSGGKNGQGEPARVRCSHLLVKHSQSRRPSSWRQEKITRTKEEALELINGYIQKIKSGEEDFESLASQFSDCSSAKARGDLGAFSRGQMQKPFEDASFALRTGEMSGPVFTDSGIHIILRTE

CCN(Cc1ccncc1)C(=O)C(CO)c1ccccc1 (configuration not stated)
inactive: Potency [1] | Potency [2] | activation [3] 0.375% | Potency [4] | outcome [5] | outcome [6] | outcome [7] | outcome [8] | outcome [9] | outcome [10] | Potency [11] | Potency [12] | Potency [13]
-1.19%: viability change [4]

Nc1c2c(nc3ccccc13)CCCC2O (configuration not stated)
inactive: Potency [1] | Potency [2] | activation [3] 1.62% | Potency [4] | outcome [5] | outcome [7] | outcome [8] | outcome [9] | outcome [10] | Potency [11] | Potency [12] | Potency [13]
6.52%: viability change [4]

NC(=Nc1ccccc1)Nc1ccccc1
inactive: outcome [14] | Potency [11] | Potency [15] | outcome [16]

CCCCNC(=O)NS(=O)(=O)c1ccc(C)cc1
-5.96%: viability change [4]
inactive: Potency [1] | Potency [2] | activation [3] 1.25% | Potency [4] | outcome [5] | outcome [6] | outcome [7] | outcome [9] | outcome [10] | Potency [11] | Potency [12] | Potency [13] | outcome [16]

CCN(CC)CC(=O)Nc1c(C)cccc1C
inactive: Potency [1] | Potency [2] | activation [3] 1.5% | outcome [5] | outcome [6] | outcome [7] | outcome [8] | outcome [9] | outcome [10] | Potency [12] | Potency [13]

O=c1[nH]c(=O)n([C@H]2C[C@H](O)[C@@H](CO)O2)cc1Br
1.73%: viability change [4]
inactive: outcome [14] | Potency [2] | activation [3] 1% | Potency [4] | outcome [5] | outcome [6] | outcome [7] | outcome [8] | outcome [9] | outcome [10] | Potency [11] | Potency [12] | Potency [13] | outcome [17] | outcome [18] | Potency [15] | outcome [16]

CCCCOCCOCCOCc1cc2c(cc1CCC)OCO2
inactive: outcome [14] | Potency [11] | activation [19] 19.3% and -3.12% | outcome [20] | outcome [16]

O=C(O)CN(CCN(CC(=O)O)CC(=O)O)CCN(CC(=O)O)CC(=O)O
inactive: Potency [1] | Potency [2] | activation [3] 1.81% | Potency [4] | outcome [5] | outcome [6] | outcome [7] | outcome [9] | outcome [10] | Potency [11] | Potency [13]
-0.829%: viability change [4]

CCCCCN(CCCCC)C(=O)C(CCC(=O)O)NC(=O)c1ccc(Cl)c(Cl)c1 (configuration not stated)
inactive: Potency [1] | Potency [2] | activation [3] 1% | outcome [5] | outcome [6] | outcome [7] | outcome [8] | outcome [9] | outcome [10] | Potency [11] | Potency [13]

c1cnc(N2CCN(Cc3ccc4c(c3)OCO4)CC2)nc1
inactive: Potency [1] | Potency [2] | activation [3] -3.31% | Potency [4] | outcome [5] | outcome [6] | outcome [7] | outcome [9] | outcome [10] | Potency [11] | Potency [12] | Potency [13] | outcome [17]
2.39%: viability change [4]

CN(C)CCCN1c2ccccc2Sc2ccc(C(F)(F)F)cc21
inactive: outcome [14] | Potency [1] | outcome [6] | outcome [9] | outcome [10]

CN(C(=O)CCCOc1ccc2[nH]c(=O)ccc2c1)C1CCCCC1
inactive: outcome [14] | activation [3] 1.44% | outcome [5] | outcome [7] | outcome [8] | outcome [9] | outcome [10] | Potency [11] | Potency [12] | Potency [13] | outcome [17]
